Inconclusive results are not listed. Where a call stands in place of a potency, no number is given. The source made the active and inactive calls. The call rests on the fitted dose curve; in most records, active means well fitted cell-killing curve with a large enough effect in the repeat runs; inconclusive means weak or mixed curves, or effect the other way; inactive means flat fitted curve, though single readings scatter.

The nature of one assay: cAMP Responsive Elements (CRE) small molecule antagonists, cell-based qHTS assay: qHTS cell viability counter screen (AID 2060913). Further: nearly all actives have a fitted effect of over 40% in size. To be noted: CRE-bla HEK293T viability, CellTiter-Glo luminescence, 5 h; series mostly up to 92.4 µM. In a few lines:
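CRE-bla HEK293T cells were seeded in assay medium with 10% dialyzed FBS, incubated 18 hrs at 37 C, then exposed to compounds plus 0.25 uM final NKH477 for 3 hrs. Viability was read by CellTiter-Glo luminescence after 30 min, in the same wells.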
(In general: In qHTS, concentration-response curves come from the screen itself.)
As for `c1ccc2c(c1)Oc1ccccc1O2`, the Potency result was “inactive”. With `O=[N+]([O-])C(Br)(CO)CO`, the Potency entry was “inactive”. Regarding `COC(=O)c1ccccc1C(=O)OC`, the Potency entry was “inactive”. With `OC(Cc1ccccc1Cl)(Cn1cncn1)C1(Cl)CC1` (configuration not stated), the Potency entry was “inactive”. Still for that read-out and setting: the same measure for `Cc1cc(=O)[nH]o1`: “inactive”; for `O=c1[nH]c2ccccc2n1CCCN1CCC(n2c(=O)[nH]c3cc(Cl)ccc32)CC1`: “inactive”; for `CC(C)C1(C)N=C(c2ncccc2C(=O)O)NC1=O` (configuration not stated): “inactive”. Consider `ClC1(Cl)C2(Cl)C3(Cl)C4(Cl)C(Cl)(Cl)C5(Cl)C3(Cl)C1(Cl)C5(Cl)C24Cl` (configuration not stated), for which the Potency entry was “inactive”.

Take `C=CCOC(=O)C(C)(C)OC(=O)c1cc(-n2c(=O)cc(C(F)(F)F)n(C)c2=O)ccc1Cl`: the Potency result is “inactive”. On the same count and under the same terms, with `CCCBr` the entry was “inactive”. In the case of `C#CCN1C(=O)COc2cc(F)c(N3C(=O)C4=C(CCCC4)C3=O)cc21`, the Potency result is “inactive”.

Take `CCC1(CC)C(=O)C=CNC1=O`: the Potency entry was “inactive”.

Turning to `CC(C)C#N`, the Potency entry is “inactive”.

`C[N+]1(C)[C@@H]2CC[C@H]1CC(OC(=O)C(CO)c1ccccc1)C2` (some centres not stated): the Potency entry was “inactive”. The same measure, in the same setting: the same measure for `COc1ccc(CN2CCNCC2)c(OC)c1OC`: “inactive”; for `C=C1C[C@@H]2[C@H](CC[C@]3(C)C(=O)CC[C@@H]23)[C@@]2(C)C=CC(=O)C=C12`: “inactive”; for `CCCCOCCOC(C)=O`: “inactive”.

Another assay is described as follows: cAMP Responsive Elements (CRE) small molecule agonists, cell-based qHTS assay: qHTS cell viability counter screen (AID 2060914). Further: nearly all actives have a fitted effect of over 50% in size. To be noted: CRE-bla HEK293T viability, CellTiter-Glo luminescence, 5 h; series mostly up to 92.4 µM. In a few lines:
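Cytotoxicity was measured as ATP luminescence (CellTiter-Glo, 30 min at room temperature) in the same wells as the CRE-bla FRET read-out. HEK293T CRE-bla cells had 3 h compound exposure at 37C/5% CO2.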
As for `O=S(=O)(O)OOS(=O)(=O)O`, the Potency result is “inactive”. For `CC[N+](=O)[O-]`, the Potency entry was “inactive”. On to `CCCCC(CC)COP(=O)(Oc1ccccc1)Oc1ccccc1` (configuration not stated), for which the Potency result was “inactive”.

Turning to `CN(C)C(=O)Nc1cccc(C(F)(F)F)c1`, the Potency result is “inactive”. For `Cc1ccc2c(c1)C1CN(C)CCC1N2` (configuration not stated), the activity change, negative = cytotoxicity is -0.524% [at 18.9 µM] (inactive). For `CCC1(C2=NCCN2)Cc2ccccc2O1` (configuration not stated), the Potency result was “inactive”.

For `CCC(COC(=O)c1cc(OC)c(OC)c(OC)c1)(c1ccccc1)N(C)C` (configuration not stated), the Potency result was “inactive”. `C[C@]12CCC(=O)C=C1CC[C@@H]1[C@@H]2CC[C@]2(C)C(=O)CC[C@@H]12`: the Potency entry is “inactive”.

For `Oc1ccc2[nH]cc(CCCCN3CC=C(c4ccccc4)CC3)c2c1`, the Potency entry was “inactive”. For `CNC(=O)Oc1c(C(C)(C)C)cc(C)cc1C(C)(C)C`, the Potency result is “inactive”.

In the case of `CCN(CC)CCc1c[nH]c2ccccc12`, the Potency entry was “inactive”. On the same count and under the same terms, the same measure for `CCOc1ccc(N)cc1`: “inactive”.

Turning to `O=[N+]([O-])O.O=[N+]([O-])O.[Cd]`, the Potency result was “inactive”. Still for that read-out and setting: with `Brc1ccc(Br)cc1` the entry was “inactive”. `O=C1CN=C(c2ccccc2)c2cc([N+](=O)[O-])ccc2N1`: the Potency entry was “inactive”. `c1ccc2c(c1)cc1ccc3cccc4ccc2c1c34`: the Potency result is “inactive”. On the same count and under the same terms, the same measure for `Oc1ccc(Cc2ccc(O)cc2)cc1`: “inactive”; for `CCOC(=O)C(SP(=S)(OC)OC)c1ccccc1` (configuration not stated): “inactive”. On to `C=CCOCC1CO1` (configuration not stated), for which the Potency result was “inactive”. Take `[Cl][Sn]([Cl])([Cl])[Cl]`: the Potency entry is “inactive”. Consider `C[C@@H]1CC[C@H]2[C@@H](C)C(=O)O[C@@H]3O[C@@]4(C)CC[C@@H]1[C@]32OO4`, for which the Potency entry was “inactive”. As to `COc1cc(CC(C)N)cc(OC)c1OC` (configuration not stated), the Potency entry is “inactive”. Take `CC(C)=CC1C(C(=O)OCN2C(=O)C3=C(CCCC3)C2=O)C1(C)C` (configuration not stated): the Potency result was “inactive”. With `c1ccc2c(c1)Oc1ccccc1O2`, the Potency result is “inactive”. Regarding `O=[N+]([O-])C(Br)(CO)CO`, the Potency entry is “inactive”.

`COC(=O)c1ccccc1C(=O)OC`: the Potency entry is “inactive”.

Turning to `OC(Cc1ccccc1Cl)(Cn1cncn1)C1(Cl)CC1` (configuration not stated), the Potency entry is “inactive”. With `Cc1cc(=O)[nH]o1`, the Potency entry was “inactive”. Turning to `O=c1[nH]c2ccccc2n1CCCN1CCC(n2c(=O)[nH]c3cc(Cl)ccc32)CC1`, the Potency entry was “inactive”.

Take `CC(C)C1(C)N=C(c2ncccc2C(=O)O)NC1=O` (configuration not stated): the Potency entry was “inactive”. `ClC1(Cl)C2(Cl)C3(Cl)C4(Cl)C(Cl)(Cl)C5(Cl)C3(Cl)C1(Cl)C5(Cl)C24Cl` (configuration not stated): the Potency result was “inactive”. For `C=CCOC(=O)C(C)(C)OC(=O)c1cc(-n2c(=O)cc(C(F)(F)F)n(C)c2=O)ccc1Cl`, the Potency result is “inactive”. `CCCBr`: the Potency entry is “inactive”. `C#CCN1C(=O)COc2cc(F)c(N3C(=O)C4=C(CCCC4)C3=O)cc21`: the Potency result was “inactive”. With `CCC1(CC)C(=O)C=CNC1=O`, the Potency entry was “inactive”. `CC(C)C#N`: the Potency result was “inactive”. With `C[N+]1(C)[C@@H]2CC[C@H]1CC(OC(=O)C(CO)c1ccccc1)C2` (some centres not stated), the Potency result is “inactive”. On the same count and under the same terms, with `COc1ccc(CN2CCNCC2)c(OC)c1OC` the entry was “inactive”; with `C=C1C[C@@H]2[C@H](CC[C@]3(C)C(=O)CC[C@@H]23)[C@@]2(C)C=CC(=O)C=C12`, “inactive”; with `CCCCOCCOC(C)=O`, “inactive”.

Values taken from PubChem BioAssay (Tox21).
